Laboratory results taken from PubChem BioAssay (NCATS).
Values without a mark were called inactive. Results filed as inconclusive are left out. Where a call stands in place of a potency, no number is given. Active and inactive are the calls of the source. Calls come from the whole dose curve; as a rule, active = well fitted inhibition curve with a large enough effect; inconclusive = small, poorly fitted or top-dose-only effect; inactive = flat fitted curve, though single readings scatter.

The molecules below were run against Phospholipid hydroperoxide glutathione peroxidase GPX4 (Homo sapiens) (UniProt P36969) (assay: Primary qHTS Assay for Inhibitors of Recombinant Selenoprotein Glutathione Peroxidase 4 (GPX4) (AID 1845192; note: nearly all actives have a fitted effect of over 65% in size)). Details: recombinant GPX4, GR-coupled NADPH fluorescence, 15 min; series mostly up to 27.8 µM.
Phospholipid hydroperoxide glutathione peroxidase GPX4 (Homo sapiens), sequence (P36969 whole entry, looked up): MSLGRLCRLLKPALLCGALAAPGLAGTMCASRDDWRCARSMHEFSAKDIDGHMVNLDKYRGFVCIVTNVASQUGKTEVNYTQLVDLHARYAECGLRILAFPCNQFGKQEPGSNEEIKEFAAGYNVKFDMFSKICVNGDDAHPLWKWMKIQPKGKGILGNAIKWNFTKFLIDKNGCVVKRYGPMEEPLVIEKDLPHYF
Method in brief: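 Steps: GPX4 plus compound, 30 min RT; add GR/GSH/NADPH master mix; start with cumene hydroperoxide; read 340/450 nm fluorescence at 0 and 15 min. Finals were 200 nM GPX4, 1 mM GSH, 0.5 mM CHP, 0.5 mM NADPH, 100 nM GR.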

SMILES | Potency
C=C1C(=O)O[C@@H]2/C=C(\C)CC/C=C(\C(=O)O[C@@H]3O[C@H](CO)[C@@H](O)[C@H](O)[C@H]3O)CC[C@@H]12 | inactive
CCCSc1nc(NC2CC2c2ccc(F)c(F)c2)c2nnn(C3CC(OCCO)C(O)C3O)c2n1 (stereo not drawn) | inactive
CCCCCOC(=O)Nc1nc(=O)n(C2O[C@H](C)[C@@H](O)[C@H]2O)cc1F (stereo partly drawn) | inactive
CN(C)CCC[C@]1(c2ccc(F)cc2)OCc2cc(C#N)ccc21 | inactive
CCCCC(=O)N1c2ccccc2NC2=C(C(=O)CCC2)C1c1ccccc1Cl (stereo not drawn) | inactive
C[C@@H]1CC[C@]2(C(=O)O[C@@H]3O[C@H](CO[C@@H]4O[C@H](CO)[C@@H](O[C@@H]5O[C@@H](C)[C@H](O)[C@@H](O)[C@H]5O)[C@H](O)[C@H]4O)[C@@H](O)[C@H](O)[C@H]3O)CC[C@]3(C)C(=CCC4[C@@]5(C)C[C@@H](O)[C@H](O)[C@@](C)(CO)C5CC[C@]43C)C2[C@H]1C (stereo partly drawn) | inactive
COc1cc(Nc2ccc([N+](=O)[O-])cc2C(=O)O)cc2ccccc12 | inactive
Nc1ncnc2c1c(COc1cccc(Cl)c1)nn2C1CCOCC1 | inactive
Cc1ccc2[nH]c(=O)c(C3=NN(C(=O)CCC(=O)O)C(c4ccc(Br)cc4)C3)c(-c3ccccc3)c2c1 (stereo not drawn) | inactive

Each molecule was assayed against Luciferin 4-monooxygenase (Photinus pyralis) (UniProt P08659) (assay: Primary firefly luciferase (FLuc) qHTS assay for identification of artifact compounds. (AID 1845220; note: nearly all actives have a fitted effect of over 60% in size; note: potency is the fitted concentration of half-maximal effect)). Details: purified firefly luciferase, luminescence, 5 min; series mostly up to 54.1 µM.
Method in brief: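 D-luciferin and ATP (10 uM each, final) in Tris acetate buffer pH 7.6 were incubated with compounds for 15 min at room temperature. The reaction was started with 10 nM Photinus pyralis luciferase and luminescence read after 5 min. Percent inhibition was fitted to a 4-parameter Hill equation.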

SMILES | Potency | activity change, negative = inhibition
COc1ccc(C2COc3cc(O)ccc3C2)c(O)c1OC (stereo not drawn) | 19 µM (active) | –
C/C=C/C=C/C=C/C(=O)OC1C=C2C(O)OC(=O)[C@]2(O)[C@@]2(C)CCCC(C)(C)[C@H]12 (stereo partly drawn) | inactive | –
CC1(C)CC[C@]2(C(=O)O[C@@H]3O[C@H](CO)[C@@H](O)[C@H](O)[C@H]3O)[C@H](O)C[C@]3(C)C(=CCC4[C@@]5(C)CC[C@H](O[C@@H]6OC[C@@H](O)[C@H](O)[C@H]6O)[C@@](C)(C(=O)O)C5CC[C@]43C)[C@@H]2C1 (stereo partly drawn) | inactive | –
COc1cc(C)c(C(=O)OC2C(C)OC(OC3CCC(C)C4C3C=C(C)C3/C(C)=C\CC/C(C)=C/C5(C)C=C(C(=O)O)C(C)CC56OC(=O)/C(=C(\O)C34C)C6=O)C(O)C2O)c(OC)c1 (stereo not drawn) | – | 1.3% [at 11.6 µM]
CCOC(=O)C(CCc1ccccc1)NC(C)C(=O)N1Cc2ccccc2CC1C(=O)O (stereo not drawn) | inactive | –
C[C@@H]1O[C@@H](O[C@H]2[C@H](Oc3cc(O)c(C(=O)CCc4ccc(O)cc4)c(O)c3)O[C@H](CO)[C@@H](O)[C@@H]2O)[C@H](O)[C@H](O)[C@H]1O | inactive | –
C[C@@H]1O[C@@H](OC[C@H]2O[C@@H](OCc3ccccc3)[C@H](O)[C@@H](O)[C@@H]2O)[C@H](O)[C@H](O)[C@H]1O | inactive | –
CC(C)C1CCC(C(=O)N[C@@H](Cc2ccccc2)C(=O)O)CC1 (stereo partly drawn) | inactive | –
C=CC(C)(O)CCC1C(C)(O)CCC2C(C)(C)CCCC21C (stereo not drawn) | inactive | –
COc1cccc(OC)c1-c1ccc(C[C@H](NC(=O)c2c(Cl)cccc2Cl)C(=O)O)cc1 | inactive | –
CC1CC2OCC3(O)CCC(O)C(C14CC(c1ccoc1)OC4=O)C23CO (stereo not drawn) | inactive | –
CC1(C)[C@H]2C[C@H](C/C=C\CCCC(=O)O)[C@@H](NC(=O)c3csc4ccc(O)cc34)[C@@H]1C2 | inactive | –
C=C1CC[C@H]2[C@@](C)(CCC(OC3OC(CO)C(O)C(O)C3O)[C@@]2(C)CO)C1C(=O)CC1=CCOC1=O (stereo partly drawn) | inactive | –
CC1(C)CC[C@]2(C(=O)O)CC[C@]3(C)C(=CCC4[C@@]5(C)CC[C@H](O)C(C)(C)C5CC[C@]43C)C2C1 (stereo partly drawn) | inactive | –
O=C(N[C@@H]1CC[C@@H](c2cccc(F)c2F)CN(CC(F)(F)F)C1=O)N1CCC(n2c(=O)[nH]c3ncccc32)CC1 | inactive | –
CCC(=O)OCC(=O)[C@@]1(OC(=O)CC)[C@@H](C)C[C@H]2[C@@H]3CCC4=CC(=O)C=C[C@]4(C)[C@@]3(F)[C@@H](O)C[C@@]21C | inactive | –
CN1CCN(C(=O)c2cc3cc(Cl)ccc3[nH]2)CC1 | inactive | –
C=C1C(OC(C)=O)CCC2(C)CC3(O)OC(=O)C(C)=C3CC12 (stereo not drawn) | inactive | –
CC1(C)CC[C@]2(C(=O)O[C@@H]3O[C@H](CO)[C@@H](O)[C@H](O)[C@H]3O)CC[C@]3(C)C(=CCC4[C@@]5(C)CC[C@H](O[C@H]6O[C@H](CO)[C@@H](O)[C@H](O[C@@H]7O[C@H](CO)[C@@H](O)[C@H](O)[C@H]7O)[C@H]6O)C(C)(C)C5CC[C@]43C)[C@@H]2C1 (stereo partly drawn) | – | 0.281% [at 11.6 µM]
